Active and inactive are the calls of the source. Unless noted, how the calls were made is not given here.
How the values were obtained:
[1] = system: Wnt5a (protein binding on small-molecule microarray); experiment: small molecules binding Wnt5a protein – biophysical, small-molecule microarray, 635/667 nm fluorescence, primary screen (AID 1142); details: 635 nm fluorescence, higher = more signal;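 further: fluorescence read at 667 nm with signal to noise per printed feature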
[2] = ATP-based viability of Huh7 replicon cells – cell-based, CellTiter-Glo luminescence, basal, 48 h, cytotoxicity control for HCV replication inhibitor project, primary screen (AID 1143); details: higher = more signal, called active from +8 up or from −8 down;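 further: Huh7 hepatoma cells carrying a hepatitis C replication reporter with no stimulus; test concentration not given here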
[3] = Pseudomonas biofilm growth suppression – PAO1 strain, BacTiter-Glo luminescence, LB-PBS, primary screen (AID 1144); details: P. aeruginosa PAO1 biofilm, 12 h, higher = more signal
[4] = basal CRE-LacZ reporter activity in PC12 – cell-based, unstimulated, primary screen (AID 1145); details: no forskolin, luminescence, 4.5 h, higher = more signal, called active from +8 up or from −8 down
[5] = forskolin-driven CRE-LacZ activity in PC12 – cell-based, CRE-LacZ reporter, forskolin-stimulated, primary screen (AID 1146); details: luminescence, 4.5 h, higher = more signal, called active from +8 up or from −8 down;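 further: PC12 cells with 6xCRE LacZ reporter stimulated by forskolin 10 µM; beta-galactosidase reporter signal reflecting CREB driven transcription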
[6] = target: Streptavidin (Streptomyces avidinii) (UniProt P22629); experiment: compounds binding control protein streptavidin – biophysical, small-molecule microarray, 635/667 nm fluorescence, artefact control for SMM compound annotation, primary screen (AID 1147); details: higher = more signal;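 further: signal reflects streptavidin binding to arrayed compounds as a control protein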
[7] = probe aInhba binding on compound microarray – biochemical, small-molecule microarray, 635/667 nm fluorescence, primary screen (AID 1148); details: higher = more signal;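 further: score merges 667nm spot fluorescence with signal-to-noise for antibody binding to printed compounds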
Torsin-1A (Homo sapiens) [8] = target: Torsin-1A (Homo sapiens) (UniProt O14656); experiment: TOR1A wild-type binding on microarray – cell lysate, small-molecule microarray, lysate, 635/667 nm, primary screen (AID 1149); details: COS7 hTOR1A-WT lysate, 635 nm fluorescence, higher = more signal
Torsin-1A (Homo sapiens) [9] = target: Torsin-1A (Homo sapiens) (UniProt O14656); experiment: torsin A mutant lysate binding on microarrays – cell lysate, small-molecule microarray, COS7 lysate, 635/667 nm fluorescence, primary screen (AID 1150); details: COS7 hTOR1A mutant lysate, 635 nm fluorescence, higher = more signal;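 further: score pools 667 nm emission and signal to noise measuring lysate protein binding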
[10] = system: Sonic hedgehog protein (Shh); experiment: Sonic hedgehog microarray binding compounds – biochemical, small-molecule microarray, 635/667 nm fluorescence, primary screen (AID 1151); details: 635 nm fluorescence, higher = more signal;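 further: Shh protein binding to compounds spotted on small-molecule microarray slides; score combines spot fluorescence intensity with signal-to-noise across triplicate slides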
[11] = optical density shifts of acrAB sulA E. coli – strain DRC41, OD650, 48 h, E. coli filamentation inducer project, primary screen (AID 1152); details: higher = more signal, called active from +8 up or from −8 down;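 further: E. coli MC1000 strain DRC41 lacking acrAB efflux pump and sulA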
[12] = probe aLefty1 binding on compound microarray – biochemical, small-molecule microarray, 635/667 nm fluorescence, primary screen (AID 1153); details: higher = more signal;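 further: score merges spot fluorescence with signal-to-noise ratio from the scanned slide images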
[13] = plasmodial surface anion channel blockers, osmotic lysis – cell-based, P. falciparum Indochina, OD700, 1 h, primary screen (AID 1154); details: P. falciparum Indochina infected RBC osmotic lysis, higher = more signal, called active from +8 up or from −8 down
[14] = plasmodial surface anion channel blockers, osmotic lysis – cell-based, P. falciparum Indochina, OD700, 2 h, primary screen (AID 1155);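 further: lysis reports solute entry through the parasite surface anion channel PSAC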; details: P. falciparum Indochina infected erythrocytes, higher = more signal, called active from +8 up or from −8 down
[15] = changes in parasitized red cell lysis, either direction – P. falciparum Indochina, OD700, 3 h, PSAC antagonist project, primary screen (AID 1156); details: P. falciparum-infected erythrocytes, osmotic lysis, higher = more signal, called active from +8 up or from −8 down
[16] = plasmodial surface anion channel blockers, osmotic lysis – cell-based, P. falciparum Indochina, OD700, 18 h, primary screen (AID 1157); details: P. falciparum Indochina infected erythrocytes, osmotic lysis OD700, 18 h; higher = more signal, called active from +8 up or from −8 down
[17] = S6 kinase pathway phospho-S6 level changes – cell-based, A549, cytoblot, luminescence, serum-stimulated, primary screen (AID 1158); details: 5 h, higher = more signal;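 further: serum-stimulated A549 lung adenocarcinoma cells; signal is phosphorylated S6 detected by cytoblot immunostaining with HRP secondary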
[18] = target: NADPH oxidase 2 (Homo sapiens) (UniProt P04839); experiment: compounds shifting NOX2 Amplex Red fluorescence – cell-based, HEK293-NOX2, PMA-stimulated, NOX inhibitor project, primary screen (AID 1159); details: 45 min, higher = more signal, called active from +8 up or from −8 down; further: test concentration not given here
[19] = target: NADPH oxidase 4 (Homo sapiens) (UniProt Q9NPH5); experiment: compounds shifting NOX4 Amplex Red fluorescence – cell-based, HEK293-NOX4, tetracycline-induced, NOX inhibitor project, primary screen (AID 1160); details: HEK293-NOX4, Amplex Red H2O2 fluorescence, 45 min; higher = more signal, called active from +8 up or from −8 down
[20] = target: NADPH oxidase 5 (Homo sapiens) (UniProt Q96PH1); experiment: compounds shifting NOX5 Amplex Red fluorescence – cell-based, HEK293-NOX5, NOX inhibitor project, primary screen (AID 1161); details: HEK293-NOX5, ionomycin, 45 min, higher = more signal
NADPH oxidase 5 (Homo sapiens), sequence (Q96PH1 whole entry, looked up): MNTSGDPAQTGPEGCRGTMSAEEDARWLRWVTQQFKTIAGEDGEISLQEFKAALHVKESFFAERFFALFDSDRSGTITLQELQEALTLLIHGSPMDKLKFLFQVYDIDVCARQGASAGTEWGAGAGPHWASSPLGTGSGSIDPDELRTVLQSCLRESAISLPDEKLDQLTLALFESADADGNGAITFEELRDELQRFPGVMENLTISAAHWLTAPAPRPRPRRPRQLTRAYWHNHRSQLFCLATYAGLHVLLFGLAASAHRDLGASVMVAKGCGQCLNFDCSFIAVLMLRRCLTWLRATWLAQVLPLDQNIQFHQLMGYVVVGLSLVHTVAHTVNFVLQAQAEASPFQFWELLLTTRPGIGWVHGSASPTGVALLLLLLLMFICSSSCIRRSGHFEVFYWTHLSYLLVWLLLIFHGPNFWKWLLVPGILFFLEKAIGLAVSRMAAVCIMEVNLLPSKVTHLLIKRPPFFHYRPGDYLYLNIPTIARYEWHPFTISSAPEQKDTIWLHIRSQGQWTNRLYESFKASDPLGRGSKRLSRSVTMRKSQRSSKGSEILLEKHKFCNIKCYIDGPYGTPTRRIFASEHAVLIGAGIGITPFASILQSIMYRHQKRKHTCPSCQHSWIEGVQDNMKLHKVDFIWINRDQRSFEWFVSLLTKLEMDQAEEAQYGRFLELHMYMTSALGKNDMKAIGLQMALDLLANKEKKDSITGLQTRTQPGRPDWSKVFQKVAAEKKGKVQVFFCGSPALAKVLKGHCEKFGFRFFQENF

Streptavidin (Streptomyces avidinii), sequence (P22629 whole entry, looked up): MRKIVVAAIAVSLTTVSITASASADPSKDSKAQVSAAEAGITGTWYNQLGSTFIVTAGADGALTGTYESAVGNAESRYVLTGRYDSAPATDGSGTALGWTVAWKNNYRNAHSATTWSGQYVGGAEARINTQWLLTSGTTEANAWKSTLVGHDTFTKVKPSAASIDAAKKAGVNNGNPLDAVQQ
Torsin-1A (Homo sapiens), sequence (O14656 whole entry, looked up): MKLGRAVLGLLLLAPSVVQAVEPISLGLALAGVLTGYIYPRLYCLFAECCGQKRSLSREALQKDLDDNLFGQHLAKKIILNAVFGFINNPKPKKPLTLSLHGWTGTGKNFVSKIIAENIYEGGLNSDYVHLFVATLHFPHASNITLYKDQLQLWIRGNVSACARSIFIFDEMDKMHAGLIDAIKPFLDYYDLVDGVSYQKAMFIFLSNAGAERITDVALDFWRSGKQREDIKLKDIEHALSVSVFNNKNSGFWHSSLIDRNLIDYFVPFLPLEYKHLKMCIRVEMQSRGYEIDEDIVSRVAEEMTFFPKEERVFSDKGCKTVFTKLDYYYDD
NADPH oxidase 4 (Homo sapiens), sequence (Q9NPH5 whole entry, looked up): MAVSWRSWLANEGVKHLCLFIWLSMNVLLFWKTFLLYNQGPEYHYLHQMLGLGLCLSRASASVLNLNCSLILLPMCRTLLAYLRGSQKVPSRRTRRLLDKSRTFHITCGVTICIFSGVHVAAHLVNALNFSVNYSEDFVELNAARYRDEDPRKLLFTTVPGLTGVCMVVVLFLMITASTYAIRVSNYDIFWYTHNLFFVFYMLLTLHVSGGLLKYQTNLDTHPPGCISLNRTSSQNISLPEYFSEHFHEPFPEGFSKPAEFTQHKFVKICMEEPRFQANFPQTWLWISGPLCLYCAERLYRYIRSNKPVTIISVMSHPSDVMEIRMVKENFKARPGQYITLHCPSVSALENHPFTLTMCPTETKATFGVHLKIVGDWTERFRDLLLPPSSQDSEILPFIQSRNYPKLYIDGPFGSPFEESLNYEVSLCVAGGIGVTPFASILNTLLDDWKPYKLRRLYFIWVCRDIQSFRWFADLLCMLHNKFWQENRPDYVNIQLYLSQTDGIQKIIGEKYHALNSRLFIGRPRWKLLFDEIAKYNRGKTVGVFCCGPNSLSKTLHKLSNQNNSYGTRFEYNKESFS
NADPH oxidase 2 (Homo sapiens), sequence (P04839 whole entry, looked up): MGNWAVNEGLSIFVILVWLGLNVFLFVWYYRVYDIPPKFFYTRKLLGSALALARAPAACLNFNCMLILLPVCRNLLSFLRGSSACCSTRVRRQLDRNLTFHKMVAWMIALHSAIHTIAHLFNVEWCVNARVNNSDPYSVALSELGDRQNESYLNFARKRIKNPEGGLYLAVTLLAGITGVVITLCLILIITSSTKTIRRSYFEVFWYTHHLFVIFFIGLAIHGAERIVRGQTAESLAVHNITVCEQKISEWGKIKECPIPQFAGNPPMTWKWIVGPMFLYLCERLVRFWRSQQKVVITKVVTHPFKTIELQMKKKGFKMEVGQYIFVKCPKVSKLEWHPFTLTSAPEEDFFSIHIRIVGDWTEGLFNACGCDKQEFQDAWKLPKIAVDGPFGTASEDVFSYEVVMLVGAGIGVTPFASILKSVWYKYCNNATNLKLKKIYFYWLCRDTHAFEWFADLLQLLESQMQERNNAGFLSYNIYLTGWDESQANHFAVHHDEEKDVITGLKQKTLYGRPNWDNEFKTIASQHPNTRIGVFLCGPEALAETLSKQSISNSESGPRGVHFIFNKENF

Compound	composite z-score [1]	z-score [2]	z-score [3]	z-score [4]	z-score [5]	composite z-score [6]	composite z-score [7]	composite z-score (Torsin-1A (Homo sapiens) [8])	composite z-score (Torsin-1A (Homo sapiens) [9])	composite z-score [10]	z-score [11]	composite z-score [12]	z-score [13]	z-score [14]	z-score [15]	z-score [16]	z-score [17]	z-score [18]	z-score [19]	z-score [20]
COC(=O)[C@H](C)NC(=O)CCC1CC(OC(=O)NCc2cccc3ccccc23)CC2(CCCC(COC(=O)NCCc3ccc(Cl)cc3)O2)O1 (stereo not given in full)	-0.173	-0.006 (inactive)	-0.494 (inactive)	0.2 (inactive)	0.45 (inactive)	0.558	-0.152	0.405	0.353	0.569	0.434 (inactive)	-0.375	0.119 (inactive)	-0.214 (inactive)	-0.801 (inactive)	-0.193 (inactive)	0.362	0.779 (inactive)	1.18 (inactive)	1.55
CO[C@@H]1COC(=O)CCC[C@@H](C)[C@H](OC)COC(=O)[C@H](Cc2ccccc2)NC(=O)CC=C[C@H]1C	-0.706	-1.08 (inactive)	-0.894 (inactive)	0.0897 (inactive)	1.18 (inactive)	-0.431	-0.159	1.34	-0.0271	1.99	0.585 (inactive)	-0.235	1.99 (inactive)	1.07 (inactive)	1.21 (inactive)	0.368 (inactive)	1.02	0.0908 (inactive)	-0.255 (inactive)	-0.444
CC(=O)OC[C@H]1O[C@H](CC=NOC[C@@H](C)[C@H](OCc2ccccc2)C(C)C)C=C[C@@H]1OC(C)=O	-0.0373	-0.23 (inactive)	-0.369 (inactive)	2.04 (inactive)	0.494 (inactive)	-0.0152	-0.0504	-0.0387	0.0881	0.583	-0.0083 (inactive)	-0.101	1.25 (inactive)	0.766 (inactive)	0.712 (inactive)	0.343 (inactive)	-0.0212	-0.401 (inactive)	-0.344 (inactive)	-2.35
CC(C)[Si]1(C(C)C)O[C@@H](c2ccccc2)c2cc(C3CC3)nc(-c3ccccc3)c21	-0.0654	0.414 (inactive)	-0.134 (inactive)	-0.258 (inactive)	-0.541 (inactive)	0.0887	-0.207	-1	-0.124	0.397	-1.02 (inactive)	-0.108	1.27 (inactive)	0.389 (inactive)	-0.0854 (inactive)	-0.0349 (inactive)	0.19	-0.305 (inactive)	0.504 (inactive)	0.0972
CCCCc1nc2c(c3c1C[C@H](C)OC3)CN(CCC(C)C)CC2	0.122	-0.262 (inactive)	-0.578 (inactive)	7.7 (inactive)	-1.14 (inactive)	0.0392	-0.0074	0.888	0.622	0.992	-0.192 (inactive)	-0.106	1.35 (inactive)	0.977 (inactive)	0.816 (inactive)	0.589 (inactive)	0.171	0.35 (inactive)	0.315 (inactive)	0.776
CC(CCN1CCc2nc(-c3ccccc3)c(-c3ccccc3)cc2C1)=NO[C@H](C)c1cn([C@@H]2COC[C@H]2O)nn1	0.0025	-0.615 (inactive)	-0.733 (inactive)	0.983 (inactive)	-0.258 (inactive)	-0.384	0.0183	1.01	1.11	0.572	0.548 (inactive)	0.0026	4.09 (inactive)	0.722 (inactive)	1.56 (inactive)	0.391 (inactive)	0.387	-2.96 (inactive)	0.289 (inactive)	-0.331
O=C1O[C@@H](c2ccccc2)[C@@H](c2ccccc2)N2[C@@H](c3ccc(OCCO)cc3)[C@]3(C(=O)Nc4ccccc43)[C@@H](C(=O)N3CCN(c4ncccn4)CC3)[C@H]12	0.22	-0.704 (inactive)	0.349 (inactive)	0.865 (inactive)	3.05 (inactive)	0.557	0.175	0.403	0.94	1.14	0.777 (inactive)	-0.0347	17.4 (active)	3.91 (inactive)	2.06 (inactive)	1.28 (inactive)	-0.183	1.09 (inactive)	0.368 (inactive)	1
CC1CC/C=C\[C@H]2OC34C=CCN(C(C)C)C(=O)[C@H]3N(CCCO)C(=O)[C@@H]4C2C(=O)O1 (stereo not given in full)	-0.439	-1.03 (inactive)	1.15 (inactive)	0.601 (inactive)	0.371 (inactive)	-1.47	0.095	1.72	-1.29	0.533	0.658 (inactive)	-0.0536	0.0261 (inactive)	-0.0331 (inactive)	-0.0769 (inactive)	-0.207 (inactive)	-0.251	1.57 (inactive)	0.213 (inactive)	2.02
N#Cc1ccc(NN2C(C(O)c3cccc4ccccc34)C=CC3C(=O)N(c4ccccc4)C(=O)C32)cc1 (stereo not given)	0.305	0.128 (inactive)	-0.811 (inactive)	-0.708 (inactive)	-0.302 (inactive)	1.75	0.49	0.612	0.358	-0.335	-0.499 (inactive)	0.696	12.6 (active)	2.68 (inactive)	1.33 (inactive)	1.44 (inactive)	-0.067	-1.58 (inactive)	-3.65 (inactive)	-3.57
CC(C)(C)N1C(=O)[C@H]2[C@H]3[C@H](O)[C@H](O)CC(=NOCc4ccccc4)[C@@H]3CC[C@H]2C1=O	0.351	-0.939 (inactive)	0.614 (inactive)	0.16 (inactive)	0.479 (inactive)	0.33	-0.0986	0.678	0.119	1.26	0.831 (inactive)	-0.0162	0.464 (inactive)	-1.53 (inactive)	0.877 (inactive)	-2.27 (inactive)	0.581	-1.57 (inactive)	0.413 (inactive)	0.791
COC(=O)C1=C(C)N(Cc2ccccc2)[C@]23O[C@](C(=O)OC)(C(=O)N2[C@@H]1c1ccccc1)[C@H]1CCOC(=O)[C@H]13	0.313	-0.147 (inactive)	-1.02 (inactive)	0.286 (inactive)	-0.213 (inactive)	0.0391	-0.0118	0.252	0.22	1.05	-0.238 (inactive)	-0.0984	0.951 (inactive)	-0.0468 (inactive)	1.3 (inactive)	0.443 (inactive)	-0.537	0.902 (inactive)	0.805 (inactive)	1.06
COc1ccc(O[C@H]2C=C[C@@H](c3ccccc3)O[C@@H]2COC(=O)CCC(C)=NO[C@@H](C)c2cc(-c3c(C)cc(C)cc3C)no2)cc1	-0.61	-0.961 (inactive)	-0.587 (inactive)	-0.315 (inactive)	0.65 (inactive)	-0.987	-0.295	-1.29	-1.04	0.224	0.409 (inactive)	-0.378	0.595 (inactive)	0.322 (inactive)	0.488 (inactive)	0.245 (inactive)	-0.0348	1.18 (inactive)	-0.00862 (inactive)	-1.09
CC(C)=C1C(=O)C(c2ccccc2)=C2CN3C(=O)N(CCc4ccccc4)C(=O)[C@]3(Cc3ccc(F)cc3)[C@H]21	-0.506	-0.934 (inactive)	-0.00959 (inactive)	0.576 (inactive)	1.73 (inactive)	0.0452	0.205	-2.38	-1.7	-1.74	-2.71 (inactive)	0.318	20.9 (active)	4.68 (inactive)	1.48 (inactive)	0.813 (inactive)	-0.51	-0.578 (inactive)	-1.03 (inactive)	-1.11
CCCNC(=O)OC[C@H]1O[C@H](CCON=C[C@@H](OC)[C@H](C)C=CCC(=O)OC)C=C[C@@H]1Oc1ccc(OC)cc1	-0.0615	-0.444 (inactive)	1.18 (inactive)	3.46 (inactive)	0.963 (inactive)	-0.351	-0.206	0.525	0.422	1.05	-0.042 (inactive)	0.0889	4.4 (inactive)	0.143 (inactive)	-0.0652 (inactive)	0.368 (inactive)	0.0604	-1.56 (inactive)	0.00725 (inactive)	-2.76
COC(=O)C1=C(C)[C@@H](O)[C@@H](C)[C@H](c2c(OC)c(OC)c(C)c(OC)c2OC)O1	0.0023	-0.0219 (inactive)	0.148 (inactive)	2.18 (inactive)	0.0745 (inactive)	0.479	-0.218	0.14	0.553	0.535	-0.472 (inactive)	-0.356	0.211 (inactive)	0.589 (inactive)	0.336 (inactive)	0.1 (inactive)	-0.468	-0.101 (inactive)	-0.0181 (inactive)	0.536
C#CCCCON=C1C[C@@H](O)[C@@H](O)[C@@H]2[C@@H]3C(=O)N(CCC(=O)OCC)C(=O)[C@@H]3CC[C@@H]12	0.109	0.402 (inactive)	-0.262 (inactive)	1.15 (inactive)	-0.0962 (inactive)	0.842	0.027	-0.343	0.612	-0.948	0.425 (inactive)	0.309	16.5 (active)	1.47 (inactive)	0.146 (inactive)	0.404 (inactive)	0.194	-9.69 (active)	0.556 (inactive)	0.618
